The results in this text go back to PubChem BioAssay (EPA / NIEHS).

Calls of active or inactive are those of the source. Rule for the calls: active = hit-call score of the fitted dose curve at least 0.9, where 1 is the maximum; inconclusive = response in the unintended direction; inactive = score below 0.9.

The test system of the assay is rat CYP3A1, gene 25642. Briefly: NVS_ADME_rCYP3A1: NovaScreen (NVS) CYP450-related Enzyme Activity (ADME) Assay for rat CYP3A1 (AID 2283126). The protocol:
NVS_ADME_rCYP3A1 is a biochemical, single-readout assay that uses extracted gene-proteins in a cell-free assay. Measurements were taken 0.5 hour after chemical dosing in a 96-well plate.NVS_ADME_rCYP3A1 is one of one assay component(s) measured or calculated from the NVS_ADME_rCYP3A1 assay. It is designed to make measurements of enzyme activity, a form of enzyme reporter, as detected with fluorescence intensity signals by Fluorescence technology.Data from the assay component NVS_ADME_rCYP3A1 was analyzed into 1 assay endpoint. This assay endpoint, NVS_ADME_rCYP3A1, was analyzed in the positive analysis fitting direction relative to Acetonitrile as the negative control and baseline of activity. Using a type of enzyme reporter, loss-of-signal activity can be used to understand changes in the enzymatic activity as they relate to the gene Cyp3a23/3a1. Furthermore, this assay endpoint can be referred to as a primary readout, because this assay has produced multiple assay endpoints where this one serves a enzymatic activity function. To generalize the intended target to other relatable targets, this assay endpoint is annotated to the cyp intended target family, where the subfamily is xenobiotic metabolism.
Binding assays used specific radioligands (tritiated, iodinated) with non-radioactive competitive displacement ligands in agonist or antagonist protocols (as indicated) and various reference compounds and inhibitors to titrate specific binding to receptors and transporters. Most enzyme assays (CYPs, kinases, phosphatases, proteases, HDACs) used recombinant protein and specific substrates (fluorescence mostly, some colorimetric and radioactive) and inhibitors, followed by a biochemical separation of substrate and product. All assays for the biochemical HTS were initially run in duplicate at a single concentration (10 uM for CYP450 assays and 25 uM for all others). Assay-chemical combinations meeting a pre-defined threshold (e.g., 30% inhibition and other criteria defined below) were then run in singleton concentration-response format with maximum concentration of 20 uM for CYPs and 50 uM for all others. Each assay was run with positive and negative controls, and concurrent controls on every plate. The follow-up (secondary) screen tested active chemical-pairs in concentration series, as well as a few additional assays not tested in the primary screen, some selected negative inactives, and several cases re-run in the concentration series for confirmatory purposes.
Consider `CC(C)(C)C(O)/C(=C\c1ccc(Cl)cc1Cl)n1cncn1` (configuration not stated), for which the AC50 was 0.631 µM (active).

Turning to `O=C(O)C(F)(F)C(F)(F)C(F)(F)C(F)(F)C(F)(F)C(F)(F)C(F)(F)F`, the compound was called inactive.

On to `Oc1ccc(Cl)cc1Cc1ccccc1`, for which the half-maximal activity concentration (AC50) is 8.2 µM (active).

Regarding `CCCN(CCOc1c(Cl)cc(Cl)cc1Cl)C(=O)n1ccnc1`, the concentration at half-maximal activity (AC50) was 0.549 µM (active).

For `COc1nn(CSP(=S)(OC)OC)c(=O)s1`, the half-maximal activity concentration (AC50) is 4.25 µM (active).

Turning to `COP(=S)(OC)Oc1ccc([N+](=O)[O-])cc1`, the AC50 was 6.49 µM (active).

With `CC[C@H](C)[C@H]1O[C@]2(C=C[C@@H]1C)C[C@@H]1C[C@@H](C/C=C(\C)[C@@H](O[C@H]3C[C@H](OC)[C@@H](O[C@H]4C[C@H](OC)[C@@H](O)[C@H](C)O4)[C@H](C)O3)[C@@H](C)/C=C/C=C3\CO[C@@H]4[C@H](O)C(C)=C[C@@H](C(=O)O1)[C@]34O)O2` (tested in a mixture with another compound), the concentration at half-maximal activity (AC50) was 8.86 µM (active).

On to `N#Cc1c(Cl)c(Cl)c(Cl)c(C#N)c1Cl`, for which the half-maximal activity concentration (AC50) was 1.22 µM (active).

Take `CC(C)(C)C(O)C(Oc1ccc(Cl)cc1)n1cncn1` (configuration not stated): the AC50 was 5.65 µM (active).

Regarding `CC(C)N(C(=O)COc1nnc(C(F)(F)F)s1)c1ccc(F)cc1`, the AC50 was 7.94 µM (active).

For the compound `O=S(=O)(O)C(F)(F)C(F)(F)C(F)(F)C(F)(F)C(F)(F)C(F)(F)C(F)(F)C(F)(F)F`, the compound was classed as inactive.

For `CCOC1Oc2ccc(OS(C)(=O)=O)cc2C1(C)C` (configuration not stated), the AC50 was 6.95 µM (active).

As a reminder, the AC50 is the midpoint of the concentration-response curve, whichever way the signal moves.
